Screening data from PubChem.
The full list was thinned out, with hits kept by preference.
Vaccinia stage – blocks a specific stage of Vaccinia orthopoxvirus infection, primary screen, cell-based, single point. Vaccinia-infected cells, mCherry/Venus stage reporter fluorescence; active compounds read low. activity change (mCherry), % (no concentration beside the values). 89,000 compounds, 0.01% hits. AID 1053133, 2014; in the data active = activity change below about -37%, passing the limit was not always enough; tested in A549 cells
Active calls of the source: *.

SMILES	Vaccinia stage
COCC(=O)Nc1ccc2c(c1)[C@H]1C[C@H](CC(=O)NCc3ccc(-c4ccccc4)cc3)O[C@H](CO)[C@H]1O2	-9
C[C@H](CO)N1C[C@H](C)[C@@H](CN(C)Cc2ccccc2)Oc2cc(C#C[C@@H](C)O)ccc2S1(=O)=O	-16
C[C@@H]1CN([C@@H](C)CO)C(=O)Cc2cc(NS(=O)(=O)c3cccs3)ccc2O[C@H]1CN(C)Cc1ccc(C(=O)O)cc1	7
COc1ccccc1NC(=O)N[C@H]1CC[C@H](CC(=O)N[C@@H](C)c2ccccc2)O[C@@H]1CO	-26
COc1ccc(NC(=O)N(C)C[C@H]2Oc3ccc(NC(=O)C4CCCCC4)cc3C(=O)N([C@@H](C)CO)C[C@@H]2C)cc1	5
Cc1ccc(S(=O)(=O)N[C@@H]2CC[C@@H](CCn3cc(-c4cccnc4)nn3)O[C@H]2CO)cc1	2
CN(C)C(=O)c1ccc(-c2ccc3c(c2)[C@@H]2[C@@H](CCN2Cc2ccc4c(c2)OCO4)[C@H](CO)N3)cc1	-29
C/C=C/c1ccc2c(c1)O[C@@H](CN(C)C(C)=O)[C@H](C)CN([C@@H](C)CO)S2(=O)=O	21
C[C@@H]1CN([C@@H](C)CO)C(=O)c2cc(NS(=O)(=O)c3ccc(F)cc3)ccc2O[C@H]1CN(C)C	-2
CC(C)C[C@@H]1COCc2cn(nn2)CC[C@@H](Cc2ccccc2)C(=O)N1	13
C[C@@H]1CN([C@H](C)CO)C(=O)c2cc(NC(=O)Cc3ccccc3)ccc2O[C@@H](C)CCCCO[C@H]1CN(C)C(=O)Nc1ccc(F)cc1	-14
COc1ccccc1CN1CC[C@H]2[C@H](CO)Nc3ccc(-c4ccc(C(=O)N(C)C)cc4)cc3[C@H]21	-40*
CO[C@@H]1CN(C)C(=O)c2ccc(NC(=O)C3CC3)cc2OC[C@@H](C)N(CC2CC2)C[C@H]1C	15
C[C@H]1CCCCO[C@H](CN(C)C)[C@@H](C)CN([C@@H](C)CO)C(=O)c2cc(N(C)C)ccc2O1	-6
O=C(CCN1CCCCC1)NCC[C@@H]1CC[C@H](NC(=O)C2CC2)[C@@H](CO)O1	0
CN1C(=O)c2cc(NC(=O)Nc3ccccc3)ccc2OC[C@H]2O[C@H](CC(=O)NC3CCC3)CC[C@@H]21	-1
COc1ccccc1-c1ccc2c(c1)[C@@H]1[C@@H](CCN1C(=O)C1CCCCC1)[C@@H](CO)N2	-86*
C[C@H](O)C#Cc1cnc2c(c1)C(=O)N([C@@H](C)CO)C[C@@H](C)[C@@H](CN(C)Cc1cccc(C(=O)O)c1)O2	6
C[C@H]1CN([C@@H](C)CO)C(=O)Cc2cc(NS(=O)(=O)c3ccccc3)ccc2O[C@H]1CN(C)S(=O)(=O)c1cccs1	-7
COc1cccc(CN2CCCCN3[C@@H](CO)[C@@H](c4ccc(C#Cc5cccnc5)cc4)[C@@H]3C2)c1	-24
Cc1ccc(S(=O)(=O)Nc2ccc3c(c2)CC(=O)N([C@H](C)CO)C[C@H](C)[C@H](CN(C)CC2CC2)O3)cc1	-11
C[C@@H]1CN([C@@H](C)CO)C(=O)c2cc(NC(=O)Nc3cccc4ccccc34)ccc2O[C@H]1CN(C)C(=O)Nc1cccc2ccccc12	21
C[C@@H]1CN([C@H](C)CO)C(=O)c2cc(NS(=O)(=O)c3ccc(Cl)cc3)ccc2O[C@H]1CN(C)C(=O)Nc1ccc(F)cc1	15
COCCCNC(=O)[C@@]1(C)c2ccccc2C(=O)N(Cc2cc(F)cc(C(F)(F)F)c2)[C@H]1c1ccc(CO)cc1	-1
CCCNC(=O)N1[C@H](CO)[C@@H](c2ccccc2-c2ccc(C)cc2)[C@@H]1C#N	8
SMILES	Vaccinia stage
COc1ccc(CN(C)C[C@H]2Oc3ccc(NC(=O)C4CCCCC4)cc3C(=O)N([C@H](C)CO)C[C@@H]2C)cc1	2
C/C=C/c1ccc([C@H]2[C@@H](CO)N(CC3CC3)C23CN(C(=O)c2ccc4c(c2)OCO4)C3)cc1	-19
CCC(=O)N1CC2(C1)CN(Cc1ccccc1Cl)[C@@H](CO)c1c2c2ccc(OC)cc2n1C	-3
C[C@@H]1CN([C@H](C)CO)C(=O)Cc2cc(NC(=O)Nc3ccc(F)cc3)ccc2O[C@@H]1CN(C)C(=O)Nc1cccc2ccccc12	61
C[C@H](CO)N1C[C@H](C)[C@H](CN(C)S(=O)(=O)c2ccccc2)OCCCC[C@H](C)Oc2ccc(NS(=O)(=O)c3ccc(F)cc3)cc2C1=O	-19
CC(=O)N1[C@@H]2c3ccc(C4=CCCC4)c(=O)n3C[C@@H]2[C@@H](CO)[C@@H]1C(=O)Nc1ccccc1	-2
O=C(O)C[C@H]1CC[C@@H](NC(=O)c2ccccc2F)[C@@H](CO)O1	3
Cc1ccccc1S(=O)(=O)N1C[C@H](O)COC[C@@H]2O[C@H](CC(=O)N3CCN(C)CC3)CC[C@H]21	-11
O=C(Nc1ccc(C(F)(F)F)cc1)Nc1ccc2c(c1)[C@H]1C[C@H](CC(=O)N3CCc4ccccc4C3)O[C@@H](CO)[C@H]1O2	-15
C[C@H](CO)N1C[C@H](C)[C@H](CN(C)C(=O)Nc2ccc3c(c2)OCO3)Oc2cc(C3=CCCC3)ccc2S1(=O)=O	-8
O=C(N[C@@H]1CC[C@@H](CCn2cc(C3(O)CCCC3)nn2)O[C@H]1CO)C1CCCCC1	4
C[C@@H]1CCCCO[C@H](CN(C)C)[C@@H](C)CN([C@H](C)CO)C(=O)c2cc(NC(=O)Nc3ccc4c(c3)OCO4)ccc2O1	10
O=S(=O)(c1ccccc1)N1[C@@H]2CNC[C@H]1C2c1ccc(-c2ccccc2)cc1 (stereo not given in full)	17
C[C@@H]1CN([C@@H](C)CO)C(=O)c2cc(C#CCN(C)C)cnc2O[C@H]1CN(C)Cc1ccncc1	10
COCCNC(=O)c1cc2c(c(-c3cccc(-c4cccc(F)c4)c3)n1)[C@@H](CCO)N([S@](=O)C(C)(C)C)C2	-17
CN(C)CC(=O)Nc1ccc2c(c1)[C@H]1C[C@H](CC(=O)NCCc3ccccc3)O[C@@H](CO)[C@H]1O2	3
CN(C)C(=O)C[C@H]1CC[C@H]2[C@@H](COC[C@@H](O)CN2Cc2nccs2)O1	8
COc1ccc(NC(=O)N(C)C[C@H]2Oc3ncc(C#C[C@H](C)O)cc3C(=O)N([C@H](C)CO)C[C@@H]2C)cc1	20
O=C(C[C@@H]1C[C@@H]2c3cc(NC(=O)c4cccnc4)ccc3O[C@@H]2[C@H](CO)O1)NCc1ccccc1F	20
CO[C@@H]1CN(C)C(=O)c2cc(NS(=O)(=O)c3ccccc3)ccc2OC[C@@H](C)N(Cc2cccnc2)C[C@@H]1C	-4
O=S(=O)(c1ccccc1)N1C[C@@H]2[C@H](c3ccccc31)[C@H](CO)N2Cc1ccc2c(c1)OCO2	2
O=C(Nc1ccc(C(F)(F)F)cc1)Nc1ccc2c(c1)[C@H]1C[C@@H](CC(=O)N3CCc4ccccc4C3)O[C@H](CO)[C@H]1O2	-32
CN1CCN(C(=O)c2cc3c(c(-c4cccc(C#CCC5CCCC5)c4)n2)[C@@H](CCO)N(S(=O)C(C)(C)C)C3)CC1 (stereo not given in full)	-65*
COCC#Cc1ccc2c(c1)O[C@@H](CN(C)C(=O)CN(C)C)[C@H](C)CN([C@H](C)CO)S2(=O)=O	25
CC(=O)N(C)C[C@@H]1Oc2ncc(/C=C/c3ccccc3)cc2C(=O)N([C@H](C)CO)C[C@@H]1C	6
C[C@H](CO)N1C[C@H](C)[C@@H](CN(C)S(=O)(=O)c2cccs2)OCCCC[C@H](C)Oc2ccc(NC(=O)Nc3ccc(F)cc3)cc2C1=O	-18
